In PubChem BioAssay (Tox21):
Inconclusive results are not listed. The source made the active and inactive calls. Unless noted, calls follow the shape of the full dose curve.

Assays:
[1] = qHTS assay to identify small molecule agonists of the sonic hedgehog signaling (Shh) pathway (AID 1259368);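 also: NIH/3T3-derived 3T3Gli1-Luc cells carrying a stable Gli1-driven firefly luciferase reporter; series mostly up to about 92 µM; nearly all actives have a fitted effect of over 15% in size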
Method in brief: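 Hedgehog pathway agonism scored by increased firefly luciferase luminescence in 3T3Gli1-Luc cells treated 24 hr at 37 C; detection used a 30 min room-temperature reagent incubation.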

[2] = qHTS assay to identify small molecule antagonists of the sonic hedgehog signaling (Shh) pathway (AID 1259369); also: nearly all actives have a fitted effect of over 45% in size
Method in brief: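 NIH/3T3 stable Gli1-Luc clone, 2,000 cells/well, 4hr settle; cpd + conditioned medium 24hr; Luc reagent 30min RT; luminescence.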

[3] = molecular target: Estrogen receptor beta (Homo sapiens) (UniProt Q92731); assay: qHTS assay to identify small molecule agonists of the estrogen receptor beta (ER-beta) signaling pathway (AID 1259377; active = well fitted activation curve with a large enough effect in the signal ratio in the repeat runs, not every such curve was filed as active; the % refers to the signal ratio)
Estrogen receptor beta (Homo sapiens), sequence (Q92731 whole entry, looked up): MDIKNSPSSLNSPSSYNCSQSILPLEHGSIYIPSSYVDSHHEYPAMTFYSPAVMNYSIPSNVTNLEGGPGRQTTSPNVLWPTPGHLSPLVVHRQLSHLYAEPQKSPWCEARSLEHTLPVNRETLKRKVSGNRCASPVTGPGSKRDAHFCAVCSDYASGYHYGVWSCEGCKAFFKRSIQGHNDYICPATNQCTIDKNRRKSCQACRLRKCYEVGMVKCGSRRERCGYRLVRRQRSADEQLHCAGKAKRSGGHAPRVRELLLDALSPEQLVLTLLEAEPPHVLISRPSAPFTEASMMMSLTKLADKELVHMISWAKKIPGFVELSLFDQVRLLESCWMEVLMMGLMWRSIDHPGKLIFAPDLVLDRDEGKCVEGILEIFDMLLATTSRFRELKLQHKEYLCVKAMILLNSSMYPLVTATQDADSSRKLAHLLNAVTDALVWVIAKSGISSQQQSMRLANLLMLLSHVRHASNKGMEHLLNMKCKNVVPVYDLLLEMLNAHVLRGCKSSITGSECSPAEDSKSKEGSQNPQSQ
Method in brief: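 qHTS in ER-beta-UAS-bla HEK293T cells: 6 hr settling, then 16 hr compound at 37C, then LiveBLAzer substrate 2 h at RT before fluorescence reading.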

[4] = molecular target: Estrogen receptor beta (Homo sapiens) (UniProt Q92731); assay: qHTS assay to identify small molecule antagonists of the estrogen receptor beta (ER-beta) signaling pathway (AID 1259378; active = well fitted inhibition curve with a large enough effect in the signal ratio in the repeat runs, not every such curve was filed as active; the % refers to the signal ratio)
Method in brief: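 ER-beta-UAS-bla HEK293T cells in 2% charcoal-stripped FBS medium treated with compound plus 1nM final 17-beta-estradiol for 16 hr at 37C. Beta-lactamase reporter read by FRET substrate fluorescence after 2 hours at room temperature.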

[5] = qHTS assay to identify small molecule agonists of the androgen receptor (AR) signaling pathway in the presence of an antagonist - cell viability counter screen (AID 1259379; active = well fitted curve in the direction sought with a large enough effect in the repeat runs; an effect the other way counts as inactive or inconclusive;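 also: MDA-kb2 human breast cancer cells carrying an MMTV luciferase reporter; series mostly up to about 92 µM; nearly all actives have a fitted effect of over 25% in size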)
Method in brief: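 MDA-kb2 viability measured by CellTiter-Fluor fluorescence in the same wells as the luciferase signal; nilutamide 3.0uM final; 15-point compound titration; 16 hr at 37C.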

[6] = qHTS assay to identify small molecule agonists of the estrogen receptor beta (ER-beta) signaling pathway - cell viability counter screen (AID 1259380; active = well fitted curve in the direction sought with a large enough effect in the repeat runs; an effect the other way counts as inactive or inconclusive; also: nearly all actives have a fitted effect of over 30% in size)
Method in brief: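 Measured: luminescence from CellTiter-Glo after 30 min at room temperature, added to wells already read for the LiveBLAzer FRET reporter (2 hr substrate); ER-beta-UAS-bla HEK293T cells had 16 hr compound treatment at 37C, 5% CO2.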

[7] = qHTS assay to identify small molecule antagonists of the estrogen receptor beta (ER-beta) signaling pathway - cell viability counter screen (AID 1259382; active = well fitted curve in the direction sought with a large enough effect in the repeat runs; an effect the other way counts as inactive or inconclusive; also: series mostly up to about 92 µM; nearly all actives have a fitted effect of over 55% in size)
Method in brief: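 Readout: luminescence, CellTiter-Glo, same wells as bla assay. System: ER-beta-UAS-bla GripTite HEK293T, 2% charcoal-stripped FBS. Exposure: compounds plus 1nM 17-beta-estradiol, 16 hr, 37C.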

[8] = molecular target: Estrogen receptor (Homo sapiens) (UniProt P03372); assay: qHTS assay to identify small molecule agonists of the estrogen receptor alpha (ER-alpha) signaling pathway in the presence of an antagonist (AID 1259383); also: top concentration of the series differs between compounds; nearly all actives have a fitted effect of over 15% in size
Estrogen receptor (Homo sapiens), sequence (P03372 whole entry, looked up): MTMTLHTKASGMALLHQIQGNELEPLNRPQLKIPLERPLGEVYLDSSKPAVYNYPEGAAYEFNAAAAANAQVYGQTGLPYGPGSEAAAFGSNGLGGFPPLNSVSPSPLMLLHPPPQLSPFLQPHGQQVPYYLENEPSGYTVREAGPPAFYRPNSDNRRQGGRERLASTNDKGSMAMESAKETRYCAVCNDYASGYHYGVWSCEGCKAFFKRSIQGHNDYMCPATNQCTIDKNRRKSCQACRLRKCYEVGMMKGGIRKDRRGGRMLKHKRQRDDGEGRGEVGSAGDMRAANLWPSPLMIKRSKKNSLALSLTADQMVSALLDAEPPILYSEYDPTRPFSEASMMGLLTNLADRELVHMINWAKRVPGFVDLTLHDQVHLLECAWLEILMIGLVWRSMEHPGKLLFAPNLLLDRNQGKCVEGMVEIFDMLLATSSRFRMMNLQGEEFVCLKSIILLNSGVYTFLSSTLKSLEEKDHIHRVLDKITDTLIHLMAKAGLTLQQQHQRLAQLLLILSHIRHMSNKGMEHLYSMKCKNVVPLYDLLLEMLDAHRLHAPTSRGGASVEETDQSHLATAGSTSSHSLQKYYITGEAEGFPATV
Method in brief: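 Quantitative HTS confirmation: compounds titrated at 15 concentrations onto estrogen-deprived VM7Luc4E2 cells carrying a four-ERE luciferase construct, with ICI-182,780 present at 10.0nM final. Signal is luminescence after 22hr exposure.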

[9] = qHTS assay to identify small molecule agonists or antagonists of the thyroid stimulating hormone receptor (TSHR) signaling pathway - wild type cell line counter screen (AID 1259384)
Method in brief: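 Wild-type Hek293 cells, 800/well, 18 h at 37C, then compound with Ro20-1724 for 30 min RT. cAMP by HTRF (cAMP-d2/anti-cAMP cryptate), 1 h RT, fluorescence read. 15 concentrations, triplicates.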

[10] = molecular target: Thyrotropin receptor (Homo sapiens) (UniProt P16473); assay: qHTS assay to identify small molecule antagonists of the thyroid stimulating hormone receptor (TSHR) signaling pathway (AID 1259385); also: nearly all actives have a fitted effect of over 20% in size
Thyrotropin receptor (Homo sapiens), sequence (P16473 whole entry, looked up): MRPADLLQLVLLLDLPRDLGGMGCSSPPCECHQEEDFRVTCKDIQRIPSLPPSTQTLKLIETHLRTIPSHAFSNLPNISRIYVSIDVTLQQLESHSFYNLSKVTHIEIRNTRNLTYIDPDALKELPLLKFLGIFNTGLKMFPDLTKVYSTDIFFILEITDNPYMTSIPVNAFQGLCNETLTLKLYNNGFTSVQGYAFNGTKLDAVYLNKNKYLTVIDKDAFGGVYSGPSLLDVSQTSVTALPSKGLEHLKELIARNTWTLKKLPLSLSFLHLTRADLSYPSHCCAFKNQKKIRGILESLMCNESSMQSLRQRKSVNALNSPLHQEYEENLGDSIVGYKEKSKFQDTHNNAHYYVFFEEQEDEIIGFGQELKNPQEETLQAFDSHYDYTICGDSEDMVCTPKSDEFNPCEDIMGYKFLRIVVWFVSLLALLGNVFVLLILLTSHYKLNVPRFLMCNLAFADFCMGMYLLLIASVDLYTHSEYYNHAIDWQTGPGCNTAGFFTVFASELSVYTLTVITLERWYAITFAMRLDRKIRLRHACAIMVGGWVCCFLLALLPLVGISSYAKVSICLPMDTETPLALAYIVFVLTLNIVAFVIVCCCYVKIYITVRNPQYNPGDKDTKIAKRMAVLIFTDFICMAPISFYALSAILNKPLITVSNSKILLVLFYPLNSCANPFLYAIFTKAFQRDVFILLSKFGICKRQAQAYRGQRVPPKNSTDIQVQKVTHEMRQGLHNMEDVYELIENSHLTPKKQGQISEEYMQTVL
Method in brief: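 TSHR-HEK293 cells (800/well) plated 18 h, then compounds with Ro20-1724 and TSH at 1.5 ng/mL final, 30 min at room temperature. cAMP quantified by HTRF (cAMP-d2/anti-cAMP-cryptate, 1 h); 15 concentrations in triplicate.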

[11] = qHTS assay to identify small molecule agonists of the estrogen receptor alpha (ER-alpha) signaling pathway in the presence of an antagonist - cell viability counter screen (AID 1259386; active = well fitted curve in the direction sought with a large enough effect in the repeat runs; an effect the other way counts as inactive or inconclusive;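 also: series mostly up to about 92 µM; cells exposed to compounds for 22 h at 37 °C before the viability read; nearly all actives have a fitted effect of over 30% in size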)
Method in brief: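 The test measures whether compounds kill ER-alpha reporter cells (VM7Luc4E2) under antagonist co-treatment (ICI-182,780, 10.0nM). Fluorescence from CellTiter-Fluor is read after a 22hr exposure.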

[12] = molecular target: Progesterone receptor (Homo sapiens) (UniProt P06401); assay: qHTS assay to identify small molecule agonists of the progesterone receptor (PR) signaling pathway (AID 1346784); also: nearly all actives have a fitted effect of over 30% in size
Progesterone receptor (Homo sapiens), sequence (P06401 whole entry, looked up): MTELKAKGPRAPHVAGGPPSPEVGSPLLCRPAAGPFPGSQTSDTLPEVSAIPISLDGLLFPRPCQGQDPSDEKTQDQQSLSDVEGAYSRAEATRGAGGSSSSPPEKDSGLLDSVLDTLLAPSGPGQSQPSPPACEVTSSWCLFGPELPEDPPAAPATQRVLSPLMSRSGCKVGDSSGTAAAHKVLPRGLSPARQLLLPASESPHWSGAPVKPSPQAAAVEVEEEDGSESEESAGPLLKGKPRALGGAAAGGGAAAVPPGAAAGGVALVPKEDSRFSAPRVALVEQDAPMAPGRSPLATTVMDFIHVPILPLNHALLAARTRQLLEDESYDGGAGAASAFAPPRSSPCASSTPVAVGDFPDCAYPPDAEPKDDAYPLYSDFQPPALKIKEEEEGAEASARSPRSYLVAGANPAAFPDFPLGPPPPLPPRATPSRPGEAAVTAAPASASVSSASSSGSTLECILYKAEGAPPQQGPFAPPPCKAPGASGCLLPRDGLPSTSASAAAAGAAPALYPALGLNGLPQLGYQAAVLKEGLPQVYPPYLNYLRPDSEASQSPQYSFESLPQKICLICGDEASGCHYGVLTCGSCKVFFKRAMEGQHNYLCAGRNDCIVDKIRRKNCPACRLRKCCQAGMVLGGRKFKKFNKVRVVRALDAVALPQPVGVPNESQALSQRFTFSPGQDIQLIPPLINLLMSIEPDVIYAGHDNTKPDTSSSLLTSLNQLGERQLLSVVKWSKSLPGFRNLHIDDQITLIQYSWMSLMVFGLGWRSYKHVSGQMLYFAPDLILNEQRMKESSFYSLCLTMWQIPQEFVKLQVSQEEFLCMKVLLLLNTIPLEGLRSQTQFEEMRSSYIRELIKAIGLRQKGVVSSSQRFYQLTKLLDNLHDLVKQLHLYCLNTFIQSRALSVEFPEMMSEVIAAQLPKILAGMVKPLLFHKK
Method in brief: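 Fluorescence from LiveBLAzer B/G FRET substrate cleavage (2 hr, RT) reported PR activation in PR-UAS-bla HEK 293T cells treated 16 hr at 37C/5% CO2 with compounds; medium contained 2% charcoal-stripped FBS.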

[13] = qHTS assay to identify small molecule antagonists of the progesterone receptor (PR) signaling pathway - cell viability counter screen (AID 1346798; active = well fitted curve in the direction sought with a large enough effect in the repeat runs; an effect the other way counts as inactive or inconclusive; also: series mostly up to about 92 µM; nearly all actives have a fitted effect of over 50% in size)
Method in brief: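 CellTiter-Glo luminescence; PR-UAS-bla HEK293T, 3,000 cells/well; compound + R5020, 16 hr, 37C/5% CO2; 30 min RT before read.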

[14] = qHTS assay to identify small molecule agonists of the progesterone receptor (PR) signaling pathway - cell viability counter screen (AID 1346799); also: nearly all actives have a fitted effect of over 45% in size
Method in brief: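 In parallel with the beta-lactamase readout, cytotoxicity toward PR-UAS-bla HEK293T cells was measured by CellTiter-Glo luminescence following 16 hr compound incubation in 2% charcoal-stripped FBS medium.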

[15] = qHTS assay to identify small molecule antagonists of the TGF-beta/Smad signaling pathway - cell viability counter screen (AID 1346824; active = well fitted curve in the direction sought with a large enough effect in the repeat runs; an effect the other way counts as inactive or inconclusive; also: nearly all actives have a fitted effect of over 50% in size)
Method in brief: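 SBE-bla HEK 293T cells, incubated overnight, then compound plus 0.25 ng/mL TGF-beta1 (stock added) for 5 hr at 37 C. Viability was read in the same wells by CellTiter-Glo luminescence after 30 min at room temperature.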

[16] = qHTS assay to identify small molecule agonists of the TGF-beta/Smad signaling pathway - cell viability counter screen (AID 1346829; active = well fitted curve in the direction sought with a large enough effect in the repeat runs; an effect the other way counts as inactive or inconclusive; also: top concentration of the series differs between compounds; nearly all actives have a fitted effect of over 45% in size)
Method in brief: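 After overnight seating at 37 C and 5% CO2, reporter cells got compounds for 5 hr and FRET substrate for 2 hr; cell viability then came from CellTiter-Glo luminescence.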

[17] = qHTS assay to identify small molecule agonists of the TGF-beta/Smad signaling pathway (AID 1346859; active = well fitted activation curve with a large enough effect in the signal ratio in the repeat runs, not every such curve was filed as active; the % refers to the signal ratio; also: series mostly up to about 77 µM)
Method in brief: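 After overnight seeding, SBE-bla HEK 293T cells are dosed with compounds in DMSO and kept 5 hr at 37 C, 5% CO2. LiveBLAzer-type FRET substrate is then applied for 2 hr at room temperature.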

[18] = molecular target: Androgen receptor (Homo sapiens) (UniProt P10275); assay: qHTS assay to identify small molecule agonists of the androgen receptor (AR) signaling pathway in the presence of an antagonist (AID 1259381); also: nearly all actives have a fitted effect of over 15% in size
Androgen receptor (Homo sapiens), sequence (P10275 whole entry, looked up): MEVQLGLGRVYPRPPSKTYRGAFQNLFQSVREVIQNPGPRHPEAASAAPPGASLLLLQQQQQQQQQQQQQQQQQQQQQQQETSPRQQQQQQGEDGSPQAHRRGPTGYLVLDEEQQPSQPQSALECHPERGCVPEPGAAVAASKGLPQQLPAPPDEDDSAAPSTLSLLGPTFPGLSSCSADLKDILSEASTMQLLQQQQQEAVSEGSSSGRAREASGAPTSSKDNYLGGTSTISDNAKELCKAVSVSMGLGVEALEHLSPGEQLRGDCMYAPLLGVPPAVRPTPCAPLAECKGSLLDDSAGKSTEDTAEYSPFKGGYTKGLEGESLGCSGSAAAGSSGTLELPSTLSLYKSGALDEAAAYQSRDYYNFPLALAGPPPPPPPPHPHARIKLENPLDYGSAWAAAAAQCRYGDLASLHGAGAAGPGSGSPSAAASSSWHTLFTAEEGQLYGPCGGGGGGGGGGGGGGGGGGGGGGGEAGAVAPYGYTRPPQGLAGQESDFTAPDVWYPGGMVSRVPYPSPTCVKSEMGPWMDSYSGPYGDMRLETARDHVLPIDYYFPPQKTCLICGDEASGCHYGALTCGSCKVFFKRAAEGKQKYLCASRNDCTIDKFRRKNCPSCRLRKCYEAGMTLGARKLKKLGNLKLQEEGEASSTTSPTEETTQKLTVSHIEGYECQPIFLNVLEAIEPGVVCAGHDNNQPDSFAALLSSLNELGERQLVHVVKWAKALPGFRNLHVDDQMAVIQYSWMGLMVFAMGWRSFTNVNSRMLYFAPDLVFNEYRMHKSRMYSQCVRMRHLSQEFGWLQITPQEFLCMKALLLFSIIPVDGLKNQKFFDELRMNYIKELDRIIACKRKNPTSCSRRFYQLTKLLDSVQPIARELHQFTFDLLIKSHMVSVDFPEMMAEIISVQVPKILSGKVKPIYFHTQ
Method in brief: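 Luminescent ONE-Glo read, 30min at room temperature, follows 16hr compound exposure (15 concentrations) of MDA-kb2 cells at 37C, 0% CO2, with nilutamide added at 3.0uM final.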

[19] = molecular target: Progesterone receptor (Homo sapiens) (UniProt P06401); assay: qHTS assay to identify small molecule antagonists of the progesterone receptor (PR) signaling pathway (AID 1346795; active = well fitted inhibition curve with a large enough effect in the signal ratio in the repeat runs, not every such curve was filed as active; the % refers to the signal ratio)
Method in brief: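 Fluorescence intensity measured 2 hr after adding beta-lactamase FRET substrate to PR-UAS-bla HEK293T cells that had been co-treated 16 hr with compound and 1 nM R5020 (final concentration) in 2% charcoal-stripped FBS.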
% is scaled to controls: 0 for no effect and ±100 for the full control effect.

CCCCCOC(=O)Nc1nc(=O)n([C@@H]2O[C@H](C)[C@@H](O)[C@H]2O)cc1F
inactive: Potency [1] | Potency [2] | outcome [3] | Potency [4] | Potency [5] | Potency [6] | Potency [7] | Potency [8] | outcome [9] | Potency [10] | outcome [11] | Potency [12] | Potency [13] | Potency [14] | outcome [15] | outcome [16] | outcome [17]

O=S(=O)(O)c1ccccc1O
inactive: Potency [1] | Potency [2] | outcome [3] | Potency [4] | Potency [5] | Potency [6] | Potency [18] | Potency [7] | Potency [8] | outcome [9] | Potency [10] | outcome [11] | Potency [12] | Potency [19] | Potency [13] | Potency [14] | outcome [15] | outcome [16] | outcome [17]

C1CCCCCCCCCCC1
inactive: activity change [1] -0.649% [at 18.9 µM, hits give high values] | activity change, negative = inhibition [2] 13.4% [at 19 µM] | activation [3] -0.402% [at 19 µM] | activity, negative = inhibition [4] 0.969% [at 19 µM] | activity change, negative = cytotoxicity [5] -1.18% [at 19 µM] | activity change, negative = cytotoxicity [6] -0.0692% [at 19 µM] | Potency [18] | activity change, negative = cytotoxicity [7] 1.11% [at 19 µM] | activation [8] -2.76% [at 19 µM] | cAMP activity change [9] -4.57% [at 18.9 µM] | activity change, negative = inhibition [10] -0.259% [at 19 µM] | activation [12] -0.689% [at 19 µM] | activity change, negative = inhibition [19] 0.992% [at 18.9 µM] | activity change, negative = cytotoxicity [13] 8.3% [at 18.9 µM] | activity change, negative = cytotoxicity [14] 1.68% [at 19 µM] | viability change, negative = cytotoxic [15] 13% [at 15.8 µM] | activity change, negative = cytotoxicity [16] 5.27% [at 15.8 µM] | activation [17] 1.5% [at 15.8 µM]

O=C(O)c1cccc(C(=O)O)n1
inactive: Potency [1] | Potency [2] | outcome [3] | Potency [4] | Potency [5] | Potency [6] | Potency [7] | Potency [8] | outcome [9] | Potency [10] | outcome [11] | Potency [12] | Potency [13] | outcome [15] | outcome [16] | outcome [17]

CO[Si](OC)(OC)OC
inactive: Potency [1] | Potency [2] | outcome [3] | Potency [4] | Potency [5] | Potency [6] | Potency [7] | outcome [9] | Potency [10] | outcome [11] | Potency [12] | Potency [19] | Potency [13] | Potency [14] | outcome [15] | outcome [16] | outcome [17]

C=C(C)C(=O)OCCCCCCCCCCCCCCCCCC
inactive: activity change [1] -0.0741% [at 18.9 µM, hits give high values] | activity change, negative = inhibition [2] 6.62% [at 19 µM] | activation [3] 0.356% [at 19 µM] | activity, negative = inhibition [4] -0.254% [at 19 µM] | activity change, negative = cytotoxicity [5] 0.335% [at 19 µM] | activity change, negative = cytotoxicity [6] -0.0598% [at 19 µM] | activity change, negative = cytotoxicity [7] 13.7% [at 19 µM] | activation [8] 0.0113% [at 19 µM] | cAMP activity change [9] -1.57% [at 18.9 µM] | activity change, negative = inhibition [10] 0.559% [at 19 µM] | activity change, negative = cytotoxicity [11] -3.47% [at 19 µM] | activation [12] 1.29% [at 19 µM] | activity change, negative = inhibition [19] -2.15% [at 18.9 µM] | activity change, negative = cytotoxicity [13] 16.4% [at 18.9 µM] | activity change, negative = cytotoxicity [14] 3.91% [at 19 µM] | viability change, negative = cytotoxic [15] 11% [at 15.8 µM] | activity change, negative = cytotoxicity [16] 16.7% [at 15.8 µM] | activation [17] 6.67% [at 15.8 µM]

O=C(O)c1ccc[n+]([O-])c1
inactive: Potency [1] | Potency [2] | outcome [3] | Potency [4] | Potency [5] | Potency [6] | Potency [18] | Potency [7] | Potency [8] | outcome [9] | Potency [10] | outcome [11] | Potency [12] | Potency [19] | Potency [13] | Potency [14] | outcome [15] | outcome [16] | outcome [17]
